Source: PubChem BioAssay AID504332 (National Center for Advancing Translational Sciences (NCATS), 2011)
About 31,000 (8.9%) of roughly 350,000 compounds were called active. Roughly 15% stayed inconclusive and do not appear here. What follows is part of a selection rich in actives, with near analogues and random picks from the rest. Values without a mark were called inactive. The call rests on the fitted dose curve; in most records, active means well fitted inhibition curve with a large enough effect; inconclusive means small, poorly fitted or top-dose-only effect; inactive means no such curve, though single readings can be large or run the other way.

biological target: Histone-lysine N-methyltransferase EHMT2 (Homo sapiens) (UniProt Q96KQ7); test: qHTS Assay for Inhibitors of Histone Lysine Methyltransferase G9a; conditions: G9a H3K9 monomethylation, AlphaScreen, 2 h; series mostly up to 59 µM; activity, negative = inhibition: at the top concentration; further: nearly all actives have a fitted effect of over 75% in size
Sequence (Q96KQ7 913-1193 limits assumed): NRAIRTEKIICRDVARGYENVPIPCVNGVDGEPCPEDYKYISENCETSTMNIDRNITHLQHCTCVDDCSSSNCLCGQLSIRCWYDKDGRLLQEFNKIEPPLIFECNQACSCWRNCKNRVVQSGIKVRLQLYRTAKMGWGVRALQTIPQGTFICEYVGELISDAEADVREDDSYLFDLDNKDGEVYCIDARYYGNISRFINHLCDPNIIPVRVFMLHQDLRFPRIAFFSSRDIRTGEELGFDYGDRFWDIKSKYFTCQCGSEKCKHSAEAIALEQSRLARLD
Procedure, shortened: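 Methyltransferase reactions run at room temperature for 2 h (20 nM enzyme, 500 nM biotin-H3K9 peptide, 20 uM SAM) after a 15 min compound preincubation; product detected by AlphaScreen beads and anti-H3K9me1 antibody.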
On the % scale 0 is the no-effect control and ±100 the full control effect; potency means the concentration at half of the fitted maximal effect.

| SMILES | activity, negative = inhibition | Potency |
| --- | --- | --- |
| O=C(CN1CCN(S(=O)(=O)/C=C/c2ccccc2)CC1)Nc1ccc(N2CCOCC2)cc1 | – | 35.5 µM (active) |
| Cc1ccc(C(=O)C(C)OC(=O)Cc2n[nH]c(=O)c3ccccc23)cc1C (centres undefined) | 13.1% [at 2.33 µM] | – |
| CC1CCCC(NC(=O)c2cc(-c3ccncc3)nc3ccccc23)C1C (centres undefined) | -22.5% [at 102 µM] | – |
| O=C(Nc1cccc(C(=O)NC2CC2)c1)c1ccc(F)c(S(=O)(=O)N2CCOCC2)c1 | 11.8% [at 0.501 µM] | – |
| Cc1ccc(Cl)c(OCC(=O)N2CCc3ccccc3C2)c1 | 4.26% [at 102 µM] | – |
| CCc1nn(CC(=O)N2CCN(c3ccc(Cl)cc3)CC2)c(=O)c2cc3occc3n12 | -0.323% | – |
| Cc1cc(C)n(S(=O)(=O)c2cccc([N+](=O)[O-])c2)n1 | -7.95% [at 102 µM] | – |
| Cc1c(-c2nsc(NC(=O)c3cccc(Cl)c3)n2)nnn1-c1ccccc1C(F)(F)F | 13.6% | – |
| CC1CC2C3CCC4=CC(=O)C=C[C@]4(C)[C@@]3(F)[C@@H](O)C[C@]2(C)[C@@]1(O)C(=O)CO (some centres undefined) | 23.6% | – |
| Cc1ccc(C)c(Nc2nnc(-c3ccc(C)c(S(=O)(=O)N4CCCCC4)c3)c3ccccc23)c1 | -34.2% | – |
| NC(=O)c1ccsc1NC(=O)COC(=O)Cc1n[nH]c(=O)c2ccccc12 | 1.16% [at 0.501 µM] | – |
| C=CCn1c(CSc2nc3ccccc3s2)nnc1SCC(=O)NCc1ccco1 | – | 44.7 µM (active) |
| CSc1nc(Nc2ccc(F)cc2)cc(-c2ccccc2)n1 | 18.2% | – |
| Cc1cccc(N2CCN(C(=O)CCSCc3ccccc3F)CC2)c1C | 4.33% | – |
| Cn1nccc1C(=O)NC1CCCc2c1cnn2-c1ccccc1F (centres undefined) | 16.6% [at 0.501 µM] | – |
| COCCn1c(C)cc(C(=O)COC(=O)/C=C/c2cccc(OC)c2)c1C | – | 44.7 µM (active) |
| CCCCCCSc1ccc([C@@H]2[C@@H]3C(=O)N(CC)C(=O)[C@@H]3[C@]3(C(=O)OC)CCCCN23)cc1OC | 2.26% [at 2.33 µM] | – |
| O=C(CCC1CCCC1)N=C1SC2CS(=O)(=O)CC2N1Cc1ccccc1 (centres undefined) | 4.22% [at 102 µM] | – |
| CCOc1cccc(CNC(=O)c2ccc(N3CCCC3)c(NC(=O)Nc3ccccc3CC)c2)c1 | -4.88% | – |
| O=S(=O)(Nc1cccc(-c2ccc(N3CCOCC3)nn2)c1)c1ccc(Cl)c(Cl)c1 | -30.6% [at 102 µM] | – |
| Cc1cnc(NC(=O)c2ccc(Cl)nc2)s1 | 26.6% [at 102 µM] | – |
| CCN(CC)c1ccc(NC(=O)Cn2nc3c(cc2=O)CCCC3)c(C)c1 | – | 11.2 µM (active) |
| COc1cccc(C2Nc3cccc4cccc(c34)N2)c1 | – | 20 µM (active) |

| SMILES | activity, negative = inhibition | Potency |
| --- | --- | --- |
| CC(=O)Nc1ccc(S(=O)(=O)N2CCN(S(=O)(=O)c3cccs3)CC2)cc1 | -24.6% [at 102 µM] | – |
| Cc1ccc(C)c(NC(=O)Cn2ccn(-c3ccc(F)cc3)c(=O)c2=O)c1 | -3.23% | – |
| Cc1ccc(-n2c(=O)c3cccnc3n2CC(=O)NCc2ccc(F)cc2)cc1C | 5.6% | – |
| C=C(C)COc1ccc(-c2ncncc2-c2ccc(OC)cc2)c(O)c1 | -21.2% [at 102 µM] | – |
| CNC(=O)COc1ccc(S(=O)(=O)Nc2ccccc2)cc1 | – | 50.1 µM (active) |
| O=C(Nc1cc2c3c(c1)C1CCCC1CN3CC1CCCC21)c1ccc([N+](=O)[O-])cc1 (centres undefined) | – | 10 µM (active) |
| CCC1(CC)NC(=O)N(CC(=O)OCC(=O)c2cc(C)c(C)cc2C)C1=O | -8.44% [at 102 µM] | – |
| CCOC(=O)c1sc2nc(C)[nH]c(=O)c2c1C | 14.5% | – |
| O=C(Nc1ccon1)c1nc[nH]c1C(=O)NCc1ccccc1 | 4.11% [at 0.501 µM] | – |
| Cc1cc([N+](=O)[O-])ccc1NC1CCCC1 | -0.358% | – |
| c1ccc(-n2nnnc2N2CCOCC2)cc1 | -32.7% [at 102 µM] | – |
| O=C(CNC(=O)c1ccccc1F)c1ccc(Br)cc1 | -6.35% [at 102 µM] | – |
| Cc1sc2ncnc(SCC(=O)Nc3ccc(CN4CCCC4)cc3)c2c1C | 10.2% [at 12.7 µM] | – |
| COc1ccccc1CNC(=O)C(=O)NCC(c1ccco1)S(=O)(=O)c1ccc(F)cc1 (centres undefined) | -4.12% | – |
| Cn1cccc1Cc1nnc(SCC(=O)NCCc2ccccc2)n1-c1ccc(F)cc1 | – | 56.2 µM (active) |
| CCC(=O)N1CCc2cc(Br)cc(S(=O)(=O)CCC(=O)N3CCN(c4ccc(F)cc4)CC3)c21 | 8.24% | – |
| C=CCc1c(C)nc2cc(-c3ccccc3)[nH]n2c1=O | 35% | – |
| Nc1c(N(Cc2ccco2)C(=O)c2cccc(F)c2)c(=O)[nH]c(=O)n1Cc1ccccc1 | -3.15% [at 12.7 µM] | – |
| CCN(Cc1ccccc1)C(=O)c1cn(-c2cccc(OC)c2)c(=O)c2ccccc12 | – | 11.2 µM (active) |
| CCOC(=O)[C@H]1[C@H]2COc3ccc(Cl)cc3[C@@H]2N2C(=O)c3cc(C)ccc3NC(=O)[C@@]12C | 28% [at 2.33 µM] | – |
| O=C(O)c1n[nH]nc1-c1ccccc1 | – | 3.55 µM (active) |
| CC(=O)c1c(C)[nH]c(C(=O)OCC(=O)Nc2c(C)cccc2C)c1C | -11.6% [at 12.7 µM] | – |
| Cc1ccc(N2C(=O)C3C(c4ccccc4)(C2=O)C3(c2ccccc2)c2ccccc2)cc1 (centres undefined) | 28.9% [at 12.7 µM] | – |

| SMILES | activity, negative = inhibition | Potency |
| --- | --- | --- |
| O=C(c1ccc[nH]c1=S)N1CCN(S(=O)(=O)c2ccc(Br)cc2Cl)CC1 | – | 8.91 µM (active) |
| CCOc1ccccc1N(CC)C(=O)Nc1cn(C)c(=O)c2ccccc12 | 8.87% | – |
| CCn1c(=O)c2cc(C(=O)NCCc3ccc(Cl)cc3)sc2c2ccccc21 | -24.9% | – |
| Cc1n[nH]c(=O)c2c(NC(=O)COC(=O)c3ncc(Cl)c(Cl)c3Cl)oc(C)c12 | 5.9% [at 0.501 µM] | – |
| COc1ccc(-c2cc(-c3ccc(F)cc3)nc3c2COc2ccccc2-3)cc1 | 21.3% | – |
| O=S(=O)(c1ccc(Br)cc1)c1nnn2c1nc(NC1CCCCCC1)c1sccc12 | -20.4% | – |
| Cc1ccc(-n2ncc3c2CCCC3NC(=O)c2cnccn2)cc1C (centres undefined) | -6.28% [at 0.501 µM] | – |
| C=CCn1c(CNC(=O)c2ccco2)nnc1SCC(=O)c1ccc(OC)cc1 | 12.4% [at 102 µM] | – |
| CC1CC(C)CN(c2ccc(S(=O)(=O)N3CCOCC3)cc2)C1 (centres undefined) | -7.51% [at 12.7 µM] | – |
| CSc1ccccc1N1CCN(CCCCCC(=O)NC2CCCc3ccccc32)CC1 (centres undefined) | – | 21.2 µM (active) |
| CN1C(=O)C(CC(=O)Nc2ccccc2)S/C1=N/c1nccs1 (centres undefined) | 19.4% [at 102 µM] | – |
| CCOC(=O)C1(Cc2ccccc2C)CCCN(C(=O)CCc2c(C)noc2C)C1 (centres undefined) | 65.5% [at 102 µM] | – |
| COc1ccc(-n2c(SCC(=O)Nc3ccc(Cl)c(C)c3)nc3n[nH]c(C)c3c2=N)cc1 | 8.7% | – |
| COc1ccc(-c2ocnc2C(=O)Nc2ccc3c(c2)CCC3)cc1 | -7.46% | – |
| COc1cc(CN(C(=O)c2ccccc2Br)c2ccccn2)cc(OC)c1OC | -32.7% | – |
| CCOc1ccc(N2C(=O)CN(c3cccc4ccccc34)C2=S)cc1 | -2.7% [at 102 µM] | – |
| COC(=O)c1nn(-c2cccc(Cl)c2)ccc1=O | -32% [at 102 µM] | – |
| CCc1ccc(S(=O)(=O)c2nnn3c2nc(NCc2ccccc2OC)c2cc(Cl)ccc23)cc1 | -2.21% | – |
| Cc1cccc(OCCC(=O)OCc2csc(CC(=O)Nc3ccccc3C)n2)c1 | -6.68% [at 12.7 µM] | – |
| COc1ccc2oc(=O)c(C(=O)N3CCN(c4ccccc4F)CC3)cc2c1 | 21.4% [at 12.7 µM] | – |
| O=C(NNC(=O)C1CCCC1)c1ccc(F)cc1 | 20.9% [at 102 µM] | – |
| COc1ccc(C2=NN(C(=O)CSc3nc(=O)n4ccc(C)cc4n3)C(c3ccc(C)cc3)C2)cc1 (centres undefined) | 4.89% [at 2.33 µM] | – |
| CCN(C(=O)c1cc([N+](=O)[O-])ccc1NCc1cccnc1)c1ccccc1 | 19% [at 102 µM] | – |

| SMILES | activity, negative = inhibition | Potency |
| --- | --- | --- |
| O=C(NCCc1cccc(F)c1)C1CCCN(c2nc3ccccc3s2)C1 (centres undefined) | 28.4% [at 102 µM] | – |
| Cc1nn(-c2ccccc2)c(C)c1NC(=O)COc1ccc(Cl)cc1Cl | 26.6% | – |
| Oc1ccccc1/C=N/n1c(-c2cccs2)n[nH]c1=S | – | 1.58 µM (active) |
| O=C(O)c1cc2c(cc1NC(=O)c1c(F)cccc1Cl)OCCCO2 | -15.3% [at 102 µM] | – |
| CCOc1cc(/C=C/C(=O)OCC(=O)NCCN2C(=O)CSC2=O)ccc1OCC(C)C | 17.6% [at 12.7 µM] | – |
| CC1CCCCN1Cc1c(O)ccc2c(=O)c(-c3cccc(Cl)c3)c(C(F)(F)F)oc12 (centres undefined) | -1.19% | – |
| CCN(Cc1ccccc1)Cc1c(O)ccc2c(=O)c(-c3ccc(Cl)cc3Cl)coc12 | -2.39% | – |
| CC(C)N1CCC(=NNc2ccc([N+](=O)[O-])cc2S(=O)(=O)N2CCOCC2)CC1 | – | 15.8 µM (active) |
| O=C1CCCC2=C1C(c1ccccc1)n1c(s/c(=C/c3cccc(F)c3)c1=O)=N2 (centres undefined) | – | 10 µM (active) |
| CC(O)c1ccc(OCCN(C)c2ccccn2)cc1 (centres undefined) | -1.26% [at 2.33 µM] | – |
| Cc1ccc(CNC(=O)COc2ccc3c(c2)CCC3)cc1 | 26.7% | – |
| COc1cc(C)cc(CN2CCC(Cc3ccccc3)CC2)c1O | -9.7% [at 2.33 µM] | – |
| O=C(CNC(=O)c1cccs1)N/N=C/c1cccc(Br)c1 | 18.8% [at 102 µM] | – |
| CCCNC(=O)c1onc(CSc2ccc(F)cc2)c1C(=O)NC(C)C | 20% [at 2.33 µM] | – |
| CC1CN(C(=O)N2CCC(C(=O)NCc3cccs3)CC2)c2ccccc2O1 (centres undefined) | 5.28% | – |
| CCN(CCCNC(=O)c1ccc2c(c1)NC(=O)CN2C)c1cccc(C)c1 | – | 7.94 µM (active) |
| Cn1ccc2cc(S(=O)(=O)N3CCCC(C(=O)NCc4ccccc4F)C3)ccc21 (centres undefined) | 8.59% | – |
| O=C(COc1ccccc1)OCc1cc(=O)n2nc(-c3cccs3)sc2n1 | 15.1% | – |
| CCC(=O)N1c2ccc(S(=O)(=O)NCc3ccco3)cc2CC1C (centres undefined) | -12.6% | – |
| Cc1ccc(-n2ncc(C(=O)N(C)Cc3ccccc3)c2-n2cccc2)cc1 | -21.6% | – |
